# Most compounds without a hit are left out; they make up all but 1.6% or so of the library.
# KCNQ2 inh – blocks the rat KCNQ2 potassium channel; CHO-K1 KCNQ2, FluxOR thallium flux, 20 min; stronger effect = lower value; AID 2156; O88943; 310,000 tested, 1.1% active; B-score at 10 µM;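 active = fluorescence ratio B-score at most minus 3 library SDs, with starting brightness B-score within 2 library SDs, cut at about -5.5 in these data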
# Target sequence (O88943 whole entry, looked up): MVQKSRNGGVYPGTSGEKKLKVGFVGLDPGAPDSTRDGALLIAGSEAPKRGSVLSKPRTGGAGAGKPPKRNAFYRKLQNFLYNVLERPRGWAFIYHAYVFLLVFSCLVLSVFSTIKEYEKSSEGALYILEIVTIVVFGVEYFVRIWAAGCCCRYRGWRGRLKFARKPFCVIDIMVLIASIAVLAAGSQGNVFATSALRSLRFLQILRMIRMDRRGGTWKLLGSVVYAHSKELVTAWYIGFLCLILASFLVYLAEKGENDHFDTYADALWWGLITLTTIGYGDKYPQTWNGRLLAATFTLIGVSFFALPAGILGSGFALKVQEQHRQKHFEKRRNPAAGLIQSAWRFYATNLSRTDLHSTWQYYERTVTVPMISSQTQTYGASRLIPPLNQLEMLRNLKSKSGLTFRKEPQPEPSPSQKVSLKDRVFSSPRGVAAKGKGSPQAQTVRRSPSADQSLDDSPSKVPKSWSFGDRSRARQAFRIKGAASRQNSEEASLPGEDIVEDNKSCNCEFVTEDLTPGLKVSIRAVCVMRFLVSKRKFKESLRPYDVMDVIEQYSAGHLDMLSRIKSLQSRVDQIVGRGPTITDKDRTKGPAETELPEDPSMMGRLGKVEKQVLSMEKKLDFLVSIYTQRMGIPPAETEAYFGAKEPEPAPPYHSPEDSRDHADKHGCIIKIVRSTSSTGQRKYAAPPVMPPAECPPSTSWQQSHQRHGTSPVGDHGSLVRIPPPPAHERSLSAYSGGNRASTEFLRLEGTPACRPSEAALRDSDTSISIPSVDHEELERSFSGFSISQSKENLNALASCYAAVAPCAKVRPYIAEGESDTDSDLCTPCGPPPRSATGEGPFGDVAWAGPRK
# KCNQ2 pot – potentiators of rat KCNQ2 potassium channel; O88943; CHO-K1 KCNQ2, FluxOR thallium flux fluorescence; stronger effect = higher value; B-score at 10 µM; 310,000 tested, 0.54% active;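 active = fluorescence ratio B-score at least 3 SD of library B-scores, with initial fluorescence B-score within 3 of them, cut at about 5.3 in these data; same plate scores as AID 2156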;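 also: B-score of peak minus minimum over baseline fluorescence ratio after K+ and Tl+ stimulus; positive B-score means potentiation of KCNQ2 with more thallium influx and brighter signal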
# Kir21 confirm – confirmation of mouse Kir2.1 potassium channel inhibitors; AID 2032; Kir2.1-expressing cells, FluxOR thallium flux fluorescence; stronger effect = lower value; Tl flux remaining, % of negative control (stronger effect = lower value), % at 10 µM; shares compounds with KCNQ2 pot; 2,300 tested, 41% active;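 active = Primary-screen hit whose thallium flux fell at least 3 control SD below untreated wells in both duplicates, with normal baseline fluorescence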;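 also: 0% = blank wells without stimulus and 100% = stimulated no-compound controls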
# HEK293 Tl flux – parental HEK293 activity in Kir2.1 inhibitor counter-screen. shares compounds with KCNQ2 pot. parental HEK293 cells, FluxOR thallium flux fluorescence; 0% = unstimulated blank wells. FluxOR signal as % of negative control (100 = no effect), % at 10 µM. 2,300 tested, 19% active;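 active = dye signal at least 3 control SD above or below untreated wells in both duplicates, raw fluorescence within 3, either direction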;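 also: percent is based on the flux ratio of peak minus minimum fluorescence over baseline F0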
# CHO-K1 Tl ctr – alters thallium flux in parental CHO-K1 cells, KCNQ2 counter-screen. shares compounds with KCNQ2 pot. activity increase over 3SD of controls, % at 10 µM. FluxOR thallium flux fluorescence; zero = vehicle mean+3SD, 100% = vehicle-minus-blank window. 1,200 tested, 43% active. AID 2282;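 active = signal rise of at least 3 SD above the untreated control mean, in both duplicate wells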;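 also: counter screen of KCNQ2 potentiator hits so any rise reflects channel-independent effects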
# KCNQ1 sel pot – human KCNQ1 counter-target activity of KCNQ2 potentiators. shares compounds with KCNQ2 pot. CHO KCNQ1 stable, FluxOR thallium flux fluorescence; beyond 3SD, as % of vehicle-control signal. activation over 3SD threshold, % at 10 µM. 1,200 tested, 28% active. AID 2283;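 active = fluorescence ratio rise of at least 3 SD of vehicle wells above their mean, in both replicate wells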;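 also: 0% = vehicle mean plus 3 SD and 100% = vehicle minus unstimulated blank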
# KCNQ2 pot conf – confirmation of rat KCNQ2 potassium channel potentiators | shares compounds with KCNQ2 pot | CHO-KCNQ2 cells, FluxOR thallium flux fluorescence | potentiation, less the hit threshold, % at 10 µM | 1,200 tested, 68% active;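 active = fluorescence ratio rising 3 SD or more over the vehicle control mean in both replicates, plus primary screen hit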;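 also: peak minus minimum thallium fluorescence divided by baseline after K/Tl stimulus; 0% = vehicle mean plus 3 SD and 100% = vehicle minus unstimulated blank difference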
# Kir21 spec – selectivity of KCNQ2 potentiators: effect on mouse Kir2.1; shares compounds with KCNQ2 pot; HEK293 Kir2.1, FluxOR thallium flux fluorescence; activity over 3SD threshold, % at 10 µM; 1,200 tested, 2% active;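 active = fluorescence ratio rise of at least 3 SD above the vehicle-control mean, seen in both replicates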;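 also: 0% = vehicle mean plus 3 SD and 100% = vehicle minus no-stimulus blank window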
# KCNQ2 W236L pot – rat KCNQ2 W236L mutant potentiation by KCNQ2 potentiators; shares compounds with KCNQ2 pot; CHO KCNQ2-W236L, automated patch clamp current; current increase over 3SD of negative controls (%), stronger effect = higher value, % at 25 µM; 940 tested, 10% active;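 active = current increase at least 3 SD of the untreated controls above them in both duplicate recordings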
# The depositor's hits bear a star; i = inactive; / = not tested or not shown.
SMILES,KCNQ2 inh,KCNQ2 pot,Kir21 confirm,HEK293 Tl flux,others
CC(CCc1ccccc1)NC(=S)NC(=O)c1ccco1 (centres undefined),i,5.6*,i,183%*,CHO-K1 Tl ctr=-26;KCNQ1 sel pot=-14;KCNQ2 pot conf=-3;Kir21 spec=-36;KCNQ2 W236L pot=i
CCOc1cc(C2NC(=O)CCC2[N+](=O)[O-])cc(Br)c1OCC (centres undefined),i,1.5,/,/,
O=C(NNC1=C(C(=O)C(F)(F)F)CCC1)c1ccc(Cl)cc1,i,7.8*,i,i,CHO-K1 Tl ctr=18*;KCNQ1 sel pot=-13;KCNQ2 pot conf=4.8*;Kir21 spec=-30;KCNQ2 W236L pot=i
Cc1ccc(C(=O)NNC(=S)NC(=O)c2ccccc2)cc1,i,1.1,i,i,
CCOC(=O)N1C(=O)[C@](CC)(c2ccccc2)N1C(=O)OCC,i,0.2,/,/,
Cc1[nH]c(=O)[nH]c(=O)c1S(=O)(=O)Nc1ccc(F)c([N+](=O)[O-])c1,i,/,/,/,
COc1cccc2sc(Nc3nnc(-c4ccccc4Cl)o3)nc12,i,21*,i,379%*,CHO-K1 Tl ctr=-5;KCNQ1 sel pot=-6;KCNQ2 pot conf=38*;Kir21 spec=-21;KCNQ2 W236L pot=i
O=C(Nc1ccc2c(c1)OCCO2)C(=O)NC1CC1,i,1.4,/,/,
CC1CCCCC1NC(=O)C(Cc1ccccc1)NS(=O)(=O)c1cccs1 (centres undefined),i,/,/,/,
Cc1ccc(NC(=O)CCc2ccc(C)o2)c(Br)c1,i,4.2,/,/,
CCN(CCCn1c(=S)[nH]c2ncccc2c1=O)c1ccccc1,i,19*,i,i,CHO-K1 Tl ctr=-20;KCNQ1 sel pot=-39;KCNQ2 pot conf=14*;Kir21 spec=-25;KCNQ2 W236L pot=i
COc1cccc(OC)c1OCCOc1ccccc1OC(C)C,i,/,41%*,i,
O=C(N/N=C/c1ccc(OCc2ccccc2)cc1)c1ccco1,i,0.07,/,/,
Cc1ccc(S(=O)(=O)N2CCN(C(=O)COC(=O)CNC(=O)c3ccc(Cl)cc3Cl)CC2)cc1,i,1,/,/,
Cc1ccc(NC(=O)CSc2nc3c(c(=O)[nH]2)CCC3)c(C)c1,i,0.29,/,/,
CC(C)NC(=O)Nc1n[nH]c(Nc2ccc(Cl)cc2)n1,i,5.6*,i,i,CHO-K1 Tl ctr=9.6*;KCNQ1 sel pot=-21;KCNQ2 pot conf=-4;Kir21 spec=-27;KCNQ2 W236L pot=i
O=C(NC(=S)Nc1ccc(Cl)cc1)c1ccccc1,i,/,/,/,
COCC1CCN(Cc2cn[nH]c2-c2ccc(OC)c(F)c2)C1 (centres undefined),i,1.5,/,/,
COc1ccc(N(C(=O)c2cccnc2)S(=O)(=O)c2ccc(F)cc2)cc1,i,1.4,/,/,
COC(=O)c1cncc(C)c1,i,0.64,/,/,
CCc1ccc(NC(=O)c2ccc(NC(=O)C3CCCO3)cc2)cc1 (centres undefined),i,0.59,/,/,
CCOc1cc(CNCCO)cc(Br)c1OCc1ccccc1Cl,-7.4*,-7.4,i,i,
Oc1ccc(N=Nc2ccc3c(c2)OCCO3)c2ncccc12,i,12*,i,i,CHO-K1 Tl ctr=2.9*;KCNQ1 sel pot=-19;KCNQ2 pot conf=-20;Kir21 spec=-35
CNC(=O)c1nnsc1S(=O)c1ccc(Cl)cc1 (centres undefined),i,/,66%*,65%*,
Cc1ccc(C(C)(O)CS(=O)(=O)Cc2ccccc2)cc1 (centres undefined),i,/,/,/,
SMILES,KCNQ2 inh,KCNQ2 pot,Kir21 confirm,HEK293 Tl flux,others
Cc1ccc(C(=O)OCC(=O)N(CC(C)C)c2c(N)n(Cc3ccccc3)c(=O)[nH]c2=O)s1,i,/,/,/,
Nc1[nH]n2c(=O)cc(-c3ccccc3)nc2c1N=Nc1ccccc1,i,6.6*,i,i,CHO-K1 Tl ctr=-28;KCNQ1 sel pot=-25;KCNQ2 pot conf=9.8*;Kir21 spec=-21;KCNQ2 W236L pot=i
CCCCN(Cc1ccco1)S(=O)(=O)c1ccc(-c2ccc(=O)[nH]n2)s1,i,/,/,/,
CC(C)Oc1ccc(C(=O)Nc2nnc(C3=COCCO3)o2)cc1,i,5.3*,i,i,CHO-K1 Tl ctr=91*;KCNQ1 sel pot=-7;KCNQ2 pot conf=-2;Kir21 spec=-33;KCNQ2 W236L pot=i
Cc1occc1C(=O)Nc1ccc2c(c1)CCC2,i,7.2*,i,i,CHO-K1 Tl ctr=-4;KCNQ1 sel pot=-4;KCNQ2 pot conf=32*;Kir21 spec=-44;KCNQ2 W236L pot=i
O=C(CCN1CCCC1)c1cccs1,i,/,/,/,
CCc1ccc(CNC(=O)c2ccc3nc(C4CCCCC4)oc3c2)nc1,i,17*,/,/,CHO-K1 Tl ctr=-11;KCNQ1 sel pot=17*;KCNQ2 pot conf=9.2*;Kir21 spec=-45;KCNQ2 W236L pot=i
CN(C)c1ccc(NC(=O)Cc2ccccc2)c2ccccc12,i,5.3*,i,i,CHO-K1 Tl ctr=-4;KCNQ1 sel pot=-31;KCNQ2 pot conf=10*;Kir21 spec=-23;KCNQ2 W236L pot=i
Cc1ccc(/C=N/Nc2nc(C(C)(C)C)cs2)o1,i,6.9*,i,70%*,CHO-K1 Tl ctr=-8;KCNQ1 sel pot=-27;KCNQ2 pot conf=-3;Kir21 spec=-33;KCNQ2 W236L pot=i
CC(=O)Nc1ccc(NC(=O)C2CC(=O)N(c3ccc(Cl)cc3)C2)cc1 (centres undefined),i,/,/,/,
Cc1ccc(CNC(=O)NCc2ccccc2)cc1,i,1.7,/,/,
Cn1c(CNC(=O)c2ccccc2F)cc2ccccc21,i,/,/,/,
Cc1ccc2oc(=O)c3cc(C(=O)N4CCN(C)CC4)sc3c2c1,i,/,/,/,
CCCCCCc1c(C)c2ccc(OCC(=O)N[C@@H](Cc3ccccc3)C(=O)O)cc2oc1=O,i,2.3,/,/,
Cc1ccnc(NC(=S)N2CCN(c3cccc(C(F)(F)F)c3)CC2)c1,i,2.3,/,/,
Cc1ccc(N2CCN(c3ncccc3[N+](=O)[O-])CC2)c(C)c1,i,/,/,/,
Cc1ccccc1C(=O)Nc1ccnn1C1CCN(C2CCSCC2)CC1,i,/,/,/,
CC(C)(C)C1COc2ccccc2N1C(=O)c1cccc(Cl)c1 (centres undefined),i,0.65,/,/,
CC(=O)c1c(C)[nH]c(-c2ccccc2)nc1=S,i,6*,i,168%*,CHO-K1 Tl ctr=41*;KCNQ1 sel pot=-4;KCNQ2 pot conf=-2;Kir21 spec=-24;KCNQ2 W236L pot=i
COc1cc(N/N=C/c2ccc(N(C)C)cc2)ncn1,i,/,/,/,
O=C(Nc1cccc(N2C(=O)C3CCCCC3C2=O)c1)c1ccccc1 (centres undefined),i,2.1,/,/,
O=C(c1cccs1)N1CCC(c2nc3c(nnn3Cc3c(Cl)cccc3Cl)c(=O)[nH]2)CC1,i,0.32,/,/,
Cc1csc(SCC(=O)Nc2ccc(Cl)cn2)n1,i,0.39,/,/,
CNC(=O)NC(=O)C(NC1CCCc2ccccc21)c1ccccc1 (centres undefined),i,/,/,/,
CCOc1ccc(Nc2ccc(N3C(=O)CCC3=O)cc2[N+](=O)[O-])cc1,i,/,/,/,
